Assay results: PubChem BioAssay AID1645886 (National Center for Advancing Translational Sciences (NCATS), 2021)
About 260 (1.6%) of roughly 16,000 compounds were called active. About 14% were inconclusive and are not listed. This is one part of a sample in which actives are shown more often than they occur. Calls come from the whole dose curve; as a rule, active = well fitted inhibition curve with a large enough effect; inconclusive = small, poorly fitted or top-dose-only effect; inactive = no such curve, though single readings can be large or run the other way. Some structures have more than one record in an assay (separate samples or runs), and their calls can disagree.

Molecular target: Rap guanine nucleotide exchange factor 4 (Homo sapiens) (UniProt Q8WZA2)
Sequence (Q8WZA2 whole entry, looked up): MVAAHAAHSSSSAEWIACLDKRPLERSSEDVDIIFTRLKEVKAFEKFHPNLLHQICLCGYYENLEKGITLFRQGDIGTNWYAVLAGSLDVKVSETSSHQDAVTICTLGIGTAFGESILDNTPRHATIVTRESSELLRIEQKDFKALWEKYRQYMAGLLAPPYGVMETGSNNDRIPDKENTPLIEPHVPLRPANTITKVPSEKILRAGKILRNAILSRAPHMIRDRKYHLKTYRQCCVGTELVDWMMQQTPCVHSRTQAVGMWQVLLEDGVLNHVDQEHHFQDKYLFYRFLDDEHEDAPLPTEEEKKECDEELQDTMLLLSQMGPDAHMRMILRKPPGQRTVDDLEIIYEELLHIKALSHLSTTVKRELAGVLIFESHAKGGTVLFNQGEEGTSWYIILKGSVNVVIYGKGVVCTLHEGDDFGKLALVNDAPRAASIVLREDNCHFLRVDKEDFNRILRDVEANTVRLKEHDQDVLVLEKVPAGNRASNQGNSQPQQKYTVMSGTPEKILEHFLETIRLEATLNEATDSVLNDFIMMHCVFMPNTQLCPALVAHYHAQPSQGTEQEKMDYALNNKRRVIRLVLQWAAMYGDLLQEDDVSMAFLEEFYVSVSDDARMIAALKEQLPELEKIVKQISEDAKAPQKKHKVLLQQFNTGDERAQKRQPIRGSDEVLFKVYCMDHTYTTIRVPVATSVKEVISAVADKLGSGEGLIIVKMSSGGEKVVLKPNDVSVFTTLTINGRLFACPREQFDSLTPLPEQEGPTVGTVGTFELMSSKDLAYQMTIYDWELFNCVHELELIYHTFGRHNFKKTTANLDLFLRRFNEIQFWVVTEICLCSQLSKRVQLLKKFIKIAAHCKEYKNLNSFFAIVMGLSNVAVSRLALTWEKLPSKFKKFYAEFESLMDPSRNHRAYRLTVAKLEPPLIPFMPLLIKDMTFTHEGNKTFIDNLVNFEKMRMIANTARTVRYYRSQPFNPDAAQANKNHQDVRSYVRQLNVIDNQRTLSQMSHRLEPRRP
Experiment: Validation qHTS for antagonist of cAMP-regulated guanine nucleotide exchange factor 4 (EPAC2); note: nearly all actives have a fitted effect of over 40% in size
Conditions: EPAC2 Rap1B BODIPY-GDP exchange, fluorescence; series mostly up to 112 µM; activity, negative = inhibition: at the top concentration
Source text: Principle Investigator: Xiaodong Cheng Ph.D. The University of Texas Medical Branch, […], TX MLPCN Grant: NS066510 In multi-cellular eukaryotic organisms, the effects of cAMP are transduced by two ubiquitously-expressed intracellular cAMP receptors, the classic protein kinase A/cAMP-dependent protein kinase (PKA/cAPK) and the more recently discovered exchange protein directly activated by cAMP/cAMP-regulated guanine nucleotide exchange factor (EPAC/cAMP-GEF). Both PKA and EPAC are ubiquitously expressed in all tissues, and an increase in intracellular cAMP levels will lead to the activation of both PKA and EPAC. Therefore, careful dissections of the individual role and relative contribution of EPAC and PKA within the overall cAMP signaling in various model systems are critical for further elucidating the mechanism of cAMP signaling. To date no EPAC-specific antagonists and agonist, as well as isoform-specific agonists have been reported, and developing EPAC-specific pharmacological probes to determine the physiological functions that EPAC play in the overall cAMP-mediated signaling remains a major challenge within the research field. Furthermore, identified regulators of EPAC may lead to new mechanism-based therapeutic strategies specifically targeting the EPAC / cAMP-signaling components as EPAC has been implicated to play important roles in major human pathological conditions such as diabetes, heart disease, and cancer. This qHTS will be used to screen the Molecular Libraries Small Molecule Repository (MLSMR) as a concentration-titration series using the NCGC unique quantitative screening (qHTS) platform to find activators for EPAC1. In addition, this assay will also be used as a counterscreen for the EPAC2 qHTS. This fluorescent based assay is developed and validated for EPAC1 that measures exchange using EPAC effector Rap1 complex with BODIPY-GDP, a GDP analog with a tethered fluorophores. Activators are identified by monitoring the change in fluorescence signal as the exchanged free BODIPY-GDP has a reduced fluorescence compared to Rap1-bound BODIPY-GDP. Increase in signal (activation) is the desired outcome for the EPAC1 agonist while no activity in this assay is desired for the EPAC2 agonist counterscreen. Reference: [1] de Rooij, J., Zwartkruis, F. J., Verheijen, M. H., Cool, R. H., Nijman, S. M., Wittinghofer, A., and Bos, J.L. (1998) Nature 396, 474-477.
Briefly, three uL of reagents (100 nM EPAC2, 250 nM RAP1B-BODIPY-GDP, 50 uM GDP) were dispensed into a 1536-well Greiner black solid-bottom medium binding assay plate. Controls and test compounds (23 nL) were transferred to the plate via a Kalypsys pin tool equipped with a 1536-pin array. The plates were centrifuged at 1,000 rpm for 15 seconds followed by 5 minute incubation at room temperature. The assay plates were read at 5 minute intervals for 30 minutes in the ViewLux plate reader using 480nm excitation and 540nm emission filters. The results were normalized to the agonist positive control of 6.5 mM cAMP.
Potency is the fitted concentration of half-maximal effect.

Row | Structure (SMILES) | activity, negative = inhibition | Potency
1 | CC(=O)NC(=O)c1ccccc1O | 23.4% (inactive) | 
2 | COC1(C2=NCCN2)COc2ccccc2O1 (centres undefined) | -22% (inactive) | 
3 | CC1C(O)CC2C(C(=O)O)=CO[C@@H](O[C@H]3OC(CO)C(O)C(O)C3O)C21 (some centres undefined) | -1.93% (inactive) | 
4 | CCC(C)[C@H]1COCCS(=O)(=O)N1Cc1ccc(C)cc1 (some centres undefined) |  | 79.4 µM (active)
5 | O=c1c(CCc2ccccc2)nc2cnc(N3CCNCC3)nc2n1Cc1cccs1 | -10.5% (inactive) | 
6 | CN(C)CCc1c[nH]c2ccc(Cn3cncn3)cc12 | -7.05% (inactive) | 
7 | CCOc1ccc2nc(N3CCCN(CCCn4cccn4)CC3)nc(C)c2c1 | -5.1% (inactive) | 
8 | Cc1ccc(-c2nn(CC(C)(C)C)c3ncnc(N)c23)cc1 | -16.1% (inactive) | 
9 | Cc1oc(-c2cccc(NC(=O)c3ccccc3)c2)nc1CNC(=O)c1cnc2ccccn2c1=O | -3.94% (inactive) | 
10 | COc1ccc2c(=O)cc(-c3ccccc3)oc2c1O | -30.4% (inactive) | 
11 | O=C(c1cccc(F)c1)N1CCC2(CC1)CCN(c1ccccc1)CC2 | -18.3% (inactive) | 
12 | O=C(/C=C/c1cccc(F)c1)NC1CC1 | 28.6% (inactive) | 
13 | COc1ccccc1CNc1ncnc2ccc(-c3ccc4c(c3)OCO4)cc12 | -17.6% (inactive) | 
14 | COCCn1c(=O)c(-c2ccc(OC)cc2)nc2cnc(Oc3cccc(Cl)c3)nc21 | -28.7% (inactive) | 
15 | O=C(C(=O)N1CCOc2ccc(CN3CCN(Cc4ccccn4)CC3)cc2C1)c1ccccc1 | -2.87% (inactive) | 
16 | COc1ccc(-n2c(=O)c(-c3cn(C)c4ccccc34)nc3cnc(OC)nc32)cc1 | -21.3% (inactive) | 
17 | CS(=O)(=O)Nc1cccc(-c2cncnc2Nc2ccccc2)c1 | -7.64% (inactive) | 
18 | N#Cc1cccc(-c2ccc3ncnc(NCc4cccs4)c3c2)c1 | -7.28% (inactive) | 
19 | CCOC(=O)N1CCN(Cc2ccc3c(c2)CN(C(=O)c2cccc(-n4cccn4)c2)CCO3)CC1 | -2.38% (inactive) | 
20 | CC(=O)OCC(=O)C1CCC2C3CCC4=CC(=O)CC[C@@]4(C)C3CC[C@]12C (some centres undefined) | -10.5% (inactive) | 
21 | NC1CCN(O)C1=O (centres undefined) | 9.16% (inactive) | 
22 | CC(C)=CCN1CCC2(CCc3ccccc32)CC1 | 4.49% (inactive) | 
23 | Cc1nc2cnc(Nc3ccccc3)nc2n(C[C@H]2CCCO2)c1=O | -3.7% (inactive) | 
24 | O=C(O)C[C@@H]1NC(=O)[C@H](Cc2ccccc2)NC1=O | -8.54% (inactive) | 
25 | CC(=O)O[C@]1(C(C)=O)CC[C@H]2[C@@H]3C=C(C)C4=CC(=O)CC[C@]4(C)[C@H]3CC[C@@]21C | -0.525% [at 56.6 µM] (inactive) | 
26 | C=CC1(C)CC(=O)C2(O)C(C)(O1)C(OC(C)=O)C(O)C1C(C)(C)CCC(O)C12C (centres undefined) | -12.8% (inactive) | 
27 | C[C@@H]1O[C@@H](OC[C@H]2O[C@@H](Oc3c(-c4cccc(O)c4O)oc4cc(O)cc(O)c4c3=O)[C@H](O)[C@@H](O)[C@@H]2O)[C@H](O)[C@H](O)[C@H]1O | -20.9% (inactive) | 

Row | Structure (SMILES) | activity, negative = inhibition | Potency
28 | O=C(c1cn(CC2CCCN(Cc3cc4ccccc4s3)C2)nn1)N1CCCC1 (centres undefined) | -18.8% (inactive) | 
29 | COc1ccccc1C1CN(Cc2ccccc2O)Cc2ccccc2O1 (centres undefined) | -26.5% (inactive) | 
30 | Oc1c(Cl)cc(Cl)c(Cl)c1Cc1c(O)c(Cl)cc(Cl)c1Cl |  | 44.7 µM (active) and inactive
31 | C=C(C)C1CC=C(CO)CC1 (centres undefined) | -12.9% (inactive) | 
32 | O=C1CCN(Cc2ccc([N+](=O)[O-])cc2)CCN1[C@H](CO)Cc1ccccc1 | -7.03% (inactive) | 
33 | COc1ccc(NC(=O)N2CC3(CCN(C(C)=O)CC3)C2)cc1 | -19.7% (inactive) | 
34 | CN1CCC(=O)N([C@H](CO)Cc2ccccc2)CC1 | 1.88% (inactive) | 
35 | FC(F)(F)c1cccc(-c2cn[nH]c2C2CCCN(Cc3cccn3-c3ccccn3)C2)c1 (centres undefined) | -16.2% (inactive) | 
36 | CC1(C)OC2CC3C4CCC5=CC(=O)CCC5(C)C4(F)C(O)CC3(C)[C@]2(C(=O)CCl)O1 (some centres undefined) | -11.2% (inactive) | 
37 | O=c1c(-c2ccc(F)cc2)nc2cnc(N3CCNCC3)nc2n1Cc1cccs1 | -29.2% (inactive) | 
38 | Nc1nc2[nH]c(=O)c(=O)[nH]c2c(=O)[nH]1 | -5.47% (inactive) | 
39 | O=C(c1csnn1)N1CCC[C@@]2(CCN(Cc3nccs3)C2)C1 | -18.4% (inactive) | 
40 | CC(=O)O[C@H]1CC[C@@]2(C)C(=CC[C@@H]3[C@@H]2CC[C@]2(C)C(c4cccnc4)=CC[C@@H]32)C1 |  | inactive
41 | Nc1nc2c(ncn2[C@@H]2O[C@H](COP(=O)(O)OP(=O)(O)OP(=O)(O)O)[C@@H](O)C2O)c(=O)[nH]1 (some centres undefined) | 13.3% (inactive) | 
42 | COC(=O)N1CCC2(CCCN(c3ccncc3)C2)CC1 | 1.24% (inactive) | 
43 | CC(O)[C@@H](N)C(=O)O (some centres undefined) | 12.4% (inactive) | 
44 | COc1cc(-c2cccnc2)cc2c1OCCN(C(=O)Cc1csc(C)n1)C2 | -11.1% (inactive) | 
45 | CC1O[C@@H](Oc2c(-c3ccc(O)c(O)c3)oc3cc(O)cc(O)c3c2=O)C(O)C(O)C1O (some centres undefined) | -13% (inactive) | 
46 | Nc1nc2c(nc(Cl)n2C2OC(CO)C(O)C2O)c(=O)[nH]1 (centres undefined) | -5.51% (inactive) | 
47 | COc1ccccc1-c1ccc(C(=O)N(C)C(C)c2ccon2)c(N2CCN(c3ccccc3F)CC2)n1 (centres undefined) | -16.9% (inactive) | 
48 | COc1ccccc1CN1CC2(CCN(S(=O)(=O)c3ccccc3)CC2)C1 | -22.4% (inactive) | 
49 | Cc1ccc(-c2ccnc(-n3ncc(C(=O)N(C)Cc4cccc5ncccc45)c3C3CC3)n2)o1 | 5.35% (inactive) | 
50 | COc1ccc2[nH]cc(CCNc3nc(-c4cccc(NS(C)(=O)=O)c4)nc4ccccc34)c2c1 | -18.1% (inactive) | 
51 | O=c1c(O)c(Br)ccc2c(Br)c(O)c(O)c(O)c12 | 6.67% (inactive) | 
52 | COc1cccc(Nc2ncc3ncc(=O)n(C4CC4)c3n2)c1 | -20.3% (inactive) | 
53 | COCCn1c(=O)c(-c2ccccc2)nc2cnc(N3CCOCC3)nc21 | -0.915% (inactive) | 
54 | Cc1nc2cnc(N3CCNCC3)nc2n(CCc2ccccc2)c1=O | -20.3% (inactive) | 
